PMK inhibit: inhibitors of Streptococcus pneumoniae phosphomevalonate kinase. inhibition, % at 10 µM. purified PMK, PK/LDH-coupled NADH absorbance 340 nm. AID 539. 65,000 tested, 0.49% active;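 active means top-ranked compounds by inhibition in the single 10 µM screen, taking a fixed number of the strongest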
Fluor 339 460: intrinsic fluorescence of library compounds, ex339/em460 – biochemical, MLSMR library, data from DPM-DC assay, artefact control, profiling panel; 65,000 tested, 5.5% active; fluorescence fold increase at 10 µM; compound autofluorescence, ex339/em460 nm, NADH buffer; active compounds read high; 1 = no-compound wells, NADH background;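 active means at 10 µM, mean starting fluorescence two-fold or more over control wells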;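 further: signal is the first read of a kinetic run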
A340 absorber: absorbance at 340 nm; compound absorbance at 340 nm, fold over control; fold change at 10 µM; 65,000 tested, under 10 active;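 active means at 10 µM dose, initial 340 nm absorbance at least 2 fold that of control wells; inactive means change under 2 fold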;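 further: initial absorbance extrapolated from kinetic A340 decline of NADH oxidation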
MK inhibit: blocks S. pneumoniae mevalonate kinase | purified MK, PK/LDH-coupled NADH absorbance 340 nm | inhibition, % at 10 µM | 65,000 tested, 0.48% active;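 active means ranked among the strongest by inhibition in the single 10 µM screen, a fixed top-ranked set picked for dose follow-up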
NADH coupling: blocks coupling enzymes of NAD/NADH assays; 65,000 tested, 0.02% active; IC50, µM (titrated, usually from 10 µM); coupled PK/LDH NADH assays, four targets;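 active means single-dose screening hits from any of four coupled enzyme assays that gave an IC50 when retested across doses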;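 further: the DPM-DC format reads NADH fluorescence rather than 340 nm absorbance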
DPM-DC inhibit: inhibitors of Streptococcus pneumoniae diphosphomevalonate decarboxylase. calls only at 10 µM. 65,000 tested, 0.49% active. purified DPM-DC, PK/LDH coupled NADH fluorescence;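 active means the 320 compounds with the highest percent inhibition in the single-dose primary screen, excluding strongly autofluorescent ones, cut at about 32% in these data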;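 further: kinetic rate of NADH fluorescence loss reporting ADP formed by the decarboxylase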
Hits are given with their value; n = inactive; x = no result given; + = active, no number. An excerpt weighted towards active compounds, which were near 6.5% of everything screened.

SMILES | PMK inhibit | Fluor 339 460 | A340 absorber | MK inhibit | NADH coupling | DPM-DC inhibit
COc1ccc(-c2nc(C#N)c(N3CCCCCC3)o2)cc1OC | n | 3.9 | n | n | n | x
CNS(=O)(=O)c1cccc(C(=O)OC2CCCCC2=O)c1 (centres undefined) | 28.0 | n | n | n | n | n
CN1CCN(S(=O)(=O)c2cccc(S(=O)(=O)c3ccc(Cl)c(Cl)c3)c2)CC1 | 25 | n | n | n | n | n
CCc1cc(/C(Cc2ccc3ccccc3n2)=N\O)c(O)cc1O | n | n | n | n | n | +
CC1CCc2cc(F)cc3c(=O)c(C(=O)O)cn1c23 (centres undefined) | n | n | n | n | n | n
CCOc1ccc(S(=O)(=O)Nc2ccccc2C(=O)NCc2ccco2)cc1 | n | 4.92 | n | n | n | x
Cc1noc(/C=C/N(C)C)c1S(=O)(=O)N1CCC(C(=O)O)CC1 | n | n | n | n | n | n
O=c1c2ccccc2nnn1CSc1nnc(-c2cccs2)n1Cc1ccccc1 | n | n | n | 76 | n | n
CCOC(=O)c1[nH]c2ccc(C)cc2c1NC(=O)CN1CCCCC1 | n | n | n | n | n | n
N#Cc1c(NCCO)nc(NCc2ccccc2)c2c1CCN(Cc1ccccc1)C2 | n | 2.2 | n | n | n | +
Cc1cccc(N2C(N)=C(C#N)C(C#N)(C#N)C2c2ccccc2)c1 (centres undefined) | n | 2.7 | n | n | n | n
COc1cc2c(C#N)c(N3CCc4ccccc4C3)nc(N)c2c(N)n1 | n | 2.17 | n | n | n | x
CSCCC(C(=O)Nc1ccc2c(c1)OCO2)N1C(=O)c2ccccc2C1=O (centres undefined) | n | n | n | n | n | n
O=C(CN1CCOc2ccccc21)N1CCCC1 | n | n | n | n | n | n
COC(=O)c1ccc(Cc2ccc(C(=O)OC)o2)o1 | n | n | n | n | n | n
Cc1cc(=O)oc2c(CN(C)Cc3ccccc3)c(O)ccc12 | n | 3.6 | n | n | n | x
CC(C)Oc1ccc(-c2nn(-c3ccccc3)cc2/C=c2\sc3ncnn3c2=O)cc1 | n | 3.02 | n | n | n | x
O=C(Cn1cc2c(n1)CCCC2)Nc1cc(-c2cccc(Cl)c2)no1 | n | n | n | n | n | n
CCOCCCn1c(=N)c(C(=O)NCc2ccc3c(c2)OCO3)cc2c(=O)n3cccc(C)c3nc21 | n | 2.7 | n | n | n | n
O=C(CSCc1cccc(Br)c1)N1CCOCC1 | n | n | n | n | n | n
CC(C)Oc1ccc2c(=O)c(-c3ccccc3)coc2c1 | n | n | n | n | n | n
CCOCCCNC(=O)Cn1cc2c(n1)CCCCC2 | n | n | n | n | n | n
Cc1cc(=O)[nH]c2c(C)c(Cl)ccc12 | n | n | n | n | n | n
COc1cc(OC)cc(-n2c3nc4ccccc4nc3c3c(=O)n(CC4CCCO4)cnc32)c1 (centres undefined) | n | n | n | n | n | n
Cn1nnnc1SCc1c(F)cccc1F | n | n | n | n | n | n
SMILES | PMK inhibit | Fluor 339 460 | A340 absorber | MK inhibit | NADH coupling | DPM-DC inhibit
Cc1nnc(NCc2ccco2)c2ccccc12 | n | n | n | n | n | n
CC12CCC(c3c(C(=O)Nc4nccs4)nn(-c4ccccc4)c31)C2(C)C (centres undefined) | n | n | n | n | n | n
CCCCOc1ncnc2c1[nH]c1ccccc12 | n | 2.3 | n | n | n | n
FC(F)(F)c1cc(-c2ccco2)nc(-n2nnc3ccccc32)n1 | n | 2.4 | n | n | n | +
Nc1nc2c(s1)CCc1c-2cnn1-c1ccccc1 | n | n | n | n | 21µM | +
C=CCNS(=O)(=O)c1ccc(OCC(=O)OCC)cc1 | n | n | n | n | n | n
COc1ccc(C(=O)Nc2ccncc2)cc1OC | 40 | n | n | n | n | n
C=CCn1cc(C(=O)NCCCOC)c(=O)c2cc(S(=O)(=O)N(CC)CC)ccc21 | n | n | n | n | n | n
CCOC(=O)C1CCN(S(=O)(=O)c2cccc(-c3csc(C)n3)c2)CC1 | n | n | n | n | n | n
O=C(Nc1ccc(N2CCOCC2)cc1)C1CCCN(S(=O)(=O)c2cccc(C(F)(F)F)c2)C1 (centres undefined) | n | n | n | n | n | n
O=c1[nH]cnc2nn(-c3ccccc3)nc12 | n | n | n | n | n | n
CCN(CC)C(=O)C1CC(=O)N(c2ccc(F)c(Cl)c2)C1 (centres undefined) | n | n | n | n | n | n
COC(=O)c1cn(-c2ccccc2)nc1C(=O)OC | 19.0 | n | n | n | n | n
CCOC(=O)c1[nH]c2cc3c(cc2c1NC(=O)CN1CCc2ccccc2C1)OCO3 | n | 2.3 | n | n | n | x
Cc1cccn2c(=O)c3cc(C(=O)N4CCc5ccccc54)n(C)c3nc12 | n | 2.51 | n | n | n | n
CC(NC(=O)c1cccnc1)c1ccc2c(c1)OCO2 (centres undefined) | n | n | n | n | n | n
O=C1CC(C(=O)Nc2ccc(O)c(C(=O)O)c2)C(c2ccccc2)O1 (centres undefined) | n | 3.11 | n | n | n | x
CC(Sc1ncc(C#N)c(N)n1)C(=O)Nc1ccccc1 (centres undefined) | 26 | n | n | n | n | n
COc1ccc2nc(NCc3ccccc3)[nH]c2c1 | n | n | n | n | n | n
COc1ccccc1-c1nc(C#N)c(N2CCc3ccccc3C2)o1 | n | 3.91 | n | n | n | x
c1ccc(Cn2c(SCc3cn4cccnc4n3)nnc2-c2ccco2)cc1 | n | 2.24 | n | n | n | n
CC(C)Cn1c(N)c(S(=O)(=O)c2cccs2)c2nc3ccccc3nc21 | n | 3.9 | n | n | n | x
CCc1nc(N)c(C#N)c(-c2ccccc2OC)c1C | n | 2.3 | n | n | n | n
O=C(COC(=O)Cc1ccsc1)NC1CCCCCC1 | n | n | n | n | n | n
CCOC(=O)c1oc2nc(C(C)C)c3c(c2c1N)CCC3 | n | 3.8 | n | n | n | x
CCN1CCN(CCCNC(=O)C2c3ccccc3C(=O)N(C)C2c2ccc(OC)cc2)CC1 (centres undefined) | n | n | n | n | n | n
CCCCNC(=O)c1cc2c(=O)n3cccc(C)c3nc2n(CCN2CCOCC2)c1=N | n | 3.8 | n | n | n | x
O=C1C(=O)N(CCCN2CCOCC2)C(c2ccccn2)/C1=C(\O)c1ccc2c(c1)OCCO2 (centres undefined) | n | n | n | n | n | n
Cc1onc(-c2ccccc2)c1C(=O)N1CCc2ccccc21 | n | n | n | n | n | n
Cc1cc(=O)oc2cc(OCc3ccc(S(=O)(=O)N4CCOCC4)cc3)ccc12 | n | 2.11 | n | n | n | x
